Data: PubChem BioAssay (NCATS)
Values without a mark were called inactive. Results filed as inconclusive are left out. Entries that show only a call come without a potency. Activity calls are given as the source filed them. Unless noted, calls follow the shape of the dose curve; as a rule, active = well fitted curve in the direction sought with a large enough effect; inconclusive = small, poorly fitted or top-dose-only effect, or another doubt; inactive = no such curve, though single readings can be large; an effect the other way counts as inactive or inconclusive.

Columns and labels:
[1] = Cell Viability - Hek293 (AID 427;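 active = compounds whose dose-response curve shows a full or clear partial loss of cell viability, called from curve shape rather than a numeric limit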;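 also: potency is read from the fitted curve at half-maximal effect; cells exposed to compound for 40 hours at 37 °C before reading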); settings: qHTS
Summary of the method: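 Luminescent ATP read-out (CellTiter-Glo, 20 min RT) after 40 hr compound exposure at 37 °C in complete medium. Signal normalized to DMSO (basal) and 100 uM tamoxifen (100% inhibition); concentration-response fitted with the standard Hill equation to give AC50.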

[2] = Cell Viability - HepG2 (AID 433; calls by dose curve;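 also: potency is read from the fitted curve at half-maximal effect; potency for ATP loss meaning cytotoxicity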); settings: qHTS
Summary of the method: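 HepG2 cells, 1500 per well, treated 40 hr at 37 °C in complete medium; viability from intracellular ATP by CellTiter-Glo luminescence. Normalized to DMSO and 100 uM tamoxifen; AC50 from Hill fit of qHTS concentration-response.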

[3] = qHTS assay for small molecule agonists of the antioxidant response element (ARE) signaling pathway measured by Nrf2-dependant transcriptional activity (AID 720636; active = well fitted curve in the direction sought with a large enough effect in the repeat runs; an effect the other way counts as inactive or inconclusive;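 also: HepG2 cells with an ARE-driven luciferase reporter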); settings: ARE-luc HepG2, Nrf2 luciferase reporter, 16 h; series mostly up to 92.4 µM
Summary of the method: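 Attachment 6 hr at 37 C, then compound versus DMSO vehicle for 16 hr in ARE-luc HepG2 cells (1% dialyzed FBS); luminescence recorded 30 min after ONE-Glo addition at room temperature.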

[4] = Cell Viability - N2a (AID 540); settings: N2a mouse neuroblastoma cell viability; activity change, negative = cytotoxicity: at 92.2 µM (top of the series); also: nearly all actives have a fitted effect of over 45% in size; also: potency is read from the fitted curve at half-maximal effect
Summary of the method: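 Luminescent ATP signal (CellTiter-Glo, 20 min at room temperature) served as the viability read-out after N2a cells were treated with compounds for 40 hours at 37 °C. Concentration-response data were fitted to the Hill equation for AC50.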

[5] = Cell Viability - NIH 3T3 (AID 541); settings: NIH 3T3 cell viability, qHTS; activity change, negative = cytotoxicity: at 92.2 µM (top of the series); also: nearly all actives have a fitted effect of over 25% in size; also: potency is read from the fitted curve at half-maximal effect
Summary of the method: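 Luminescent ATP signal (CellTiter-Glo) served as the viability read-out after NIH 3T3 cells were exposed to compounds over a concentration range for 40 hr at 37 °C. Hill-equation modelling of concentration-response data gave AC50.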

[6] = Cellular Toxicity (caspase-3) HepG2 (AID 654); settings: HepG2 caspase-3 activation, luminescence, 0% = DMSO only, 100% = tamoxifen; series mostly up to 92.2 µM;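 also: cells exposed to compound for 16 hours before reading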
Summary of the method: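 Cells plated 5 hr at 37 °C, compound added, incubated 16 hr at 37 °C. Caspase-Glo 3/7 reagent followed, 20 min at room temperature, then luminescence read. Activation scored as signal increase; AC50 from Hill fit.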

[7] = Cellular Toxicity (caspase-3) MRC-5 (AID 659); settings: MRC-5 cells, luminescence, normalized: DMSO 0%, 10 µM staurosporine 100%; series mostly up to 91.7 µM
Summary of the method: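 MRC-5 human normal lung fibroblasts, 1500 cells/well, treated 16 h at 37 °C in complete medium. Caspase 3/7 measured by Caspase-Glo luminescence after 1 h at room temperature. Normalized to DMSO and 10 uM staurosporine; AC50 from Hill fit.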

[8] = Cellular Toxicity (caspase-3) SK-N-SH (AID 661); settings: SK-N-SH caspase-3 activation, qHTS, DMSO as zero, staurosporine as full; series mostly up to 91.7 µM
Summary of the method: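 Human neuroblastoma SK-N-SH, 1500 cells/well, 5 hr pre-incubation, then compound 16 hr, 37 °C. Caspase-Glo 3/7 reagent, 1 hr RT, luminescence. Norm. to DMSO/10 uM staurosporine; Hill-fit AC50.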

[9] = MultiTox-Fluor Cytotoxicity Assay - LYMP1-001 - Live Cells (AID 947); settings: LYMP1-001 lymphoblastoid cells, live-cell protease fluorescence viability; series mostly up to 92.2 µM; also: potency is read from the fitted curve at half-maximal effect
[10] = target: Tumor necrosis factor (Homo sapiens) (UniProt P01375); test: qHTS assay to identify small molecules that stimulate Tumor Necrosis Factor-alpha (TNF-alpha) secretion (AID 651757; active = well fitted curve in the direction sought with a large enough effect in the signal ratio; the % refers to the signal ratio); settings: Human cells, HTRF 665/615 ratio; series mostly up to 92.2 µM
Chain of Tumor necrosis factor (Homo sapiens) (P01375 whole entry, looked up): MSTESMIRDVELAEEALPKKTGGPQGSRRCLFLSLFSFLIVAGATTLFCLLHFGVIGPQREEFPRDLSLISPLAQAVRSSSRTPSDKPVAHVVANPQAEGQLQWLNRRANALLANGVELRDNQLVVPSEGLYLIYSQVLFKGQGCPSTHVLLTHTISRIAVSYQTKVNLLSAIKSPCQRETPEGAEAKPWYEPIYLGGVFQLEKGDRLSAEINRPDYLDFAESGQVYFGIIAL
Summary of the method: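 Read-out is HTRF, a TR-FRET sandwich of cryptate- and XL665-labeled anti-TNF-alpha antibodies detecting cytokine secreted by THP-1 cells. Cells had been incubated with test compounds at 37 C for 17 hrs beforehand.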

[11] = qHTS assay for cell viability of the p53RE-bla HCT-116 cell line (AID 743292); settings: p53RE-bla HCT-116 viability, ATP luminescence, 16 h; series mostly up to 95 µM; also: nearly all actives have a fitted effect of over 55% in size
Summary of the method: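 Compound-exposed HCT-116 (p53RE-bla) cells, 4,000 per well, were kept 16 h at 37 C following a 5 h preincubation. Cell number was estimated from total ATP by CellTiter-Glo luminescence read after 30 min at room temperature.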

[12] = Cell Viability - LYMP2-013 (AID 970); settings: LYMP2-013 lymphoblastoid cells viability; series mostly up to 92.2 µM; also: nearly all actives have a fitted effect of over 55% in size; also: potency is read from the fitted curve at half-maximal effect
Summary of the method: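 qHTS; 2500 lymphoblastoid cells/well; 5 hr 37 C settle; cpd 24 hr 37 C; CellTiter-Glo, 30 min RT; luminescence. AC50 = Hill fit.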

[13] = Cell Viability - LYMP2-015 (AID 971); settings: LYMP2-015 lymphoblastoid cell viability; series mostly up to 92.2 µM; also: nearly all actives have a fitted effect of over 55% in size; also: potency is read from the fitted curve at half-maximal effect
Summary of the method: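 Luminescent ATP read-out (CellTiter-Glo) served as the viability measure after lymphoblastoid cells were exposed to compounds for 24 hours at 37 C. Concentration-response data were fitted with the Hill equation to give AC50.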

[14] = Cell Viability - LYMP2-021 (AID 974); settings: LYMP2-021 lymphoblastoid cells viability; series mostly up to 92.2 µM;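 also: compound exposure lasts 24 hours at 37 °C; nearly all actives have a fitted effect of over 55% in size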; also: potency is read from the fitted curve at half-maximal effect
Summary of the method: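 Plate 2500 lymphoblastoid cells per well and incubate 5 hr at 37 C. Add compounds over a concentration range and incubate 24 hr at 37 C. Add CellTiter-Glo, wait 30 min at room temperature, read luminescence.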

[15] = Cell Viability - LYMP2-025 (AID 976); settings: LYMP2-025 lymphoblastoid cell viability; series mostly up to 92.2 µM; also: potency is read from the fitted curve at half-maximal effect
Summary of the method: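 Seed 2500 LYMP2-025 cells/well; 5 hr at 37 C; add compound; 24 hr at 37 C; add CellTiter-Glo; 30 min RT; read luminescence. AC50 from Hill-modelled concentration-response.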

[16] = Cell Viability - LYMP2-007 (AID 979); settings: LYMP2-007 lymphoblastoid cell viability; series mostly up to 92.2 µM;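 also: cells exposed to compound for 24 h before reading; nearly all actives have a fitted effect of over 60% in size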; also: potency is read from the fitted curve at half-maximal effect
Summary of the method: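 Luminescent ATP signal (CellTiter-Glo) serves as the viability read-out after 24 hr compound treatment of lymphoblastoid cells in complete medium at 37 C. Concentration-response data were fitted to the Hill equation to give AC50 values.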

[17] = Cell Viability - LYMP2-012 (AID 982); settings: LYMP2-012 lymphoblastoid cell viability qHTS; series mostly up to 92.2 µM; also: potency is read from the fitted curve at half-maximal effect
[18] = Cell Viability - LYMP2-020 (AID 986); settings: series mostly up to 92.2 µM; also: nearly all actives have a fitted effect of over 55% in size; also: potency is read from the fitted curve at half-maximal effect
Summary of the method: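 Luminescent ATP signal (CellTiter-Glo, 30 min at room temperature) is the read-out after 24 h compound treatment of lymphoblastoid cells at 37 C. AC50 values come from Hill-equation fits across concentrations.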

[19] = target: Voltage-gated inwardly rectifying potassium channel KCNH2 (Homo sapiens) (UniProt Q12809); test: qHTS Assay for Small Molecule Inhibitors of the Human hERG Channel Activity (AID 588834); settings: U2OS BacMam hERG, FluxOR thallium flux fluorescence; series mostly up to 92.2 µM;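 also: lower thallium flux fluorescence means stronger hERG block; nearly all actives have a fitted effect of over 50% in size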; also: potency is read from the fitted curve at half-maximal effect
Chain of Voltage-gated inwardly rectifying potassium channel KCNH2 (Homo sapiens) (Q12809 whole entry, looked up): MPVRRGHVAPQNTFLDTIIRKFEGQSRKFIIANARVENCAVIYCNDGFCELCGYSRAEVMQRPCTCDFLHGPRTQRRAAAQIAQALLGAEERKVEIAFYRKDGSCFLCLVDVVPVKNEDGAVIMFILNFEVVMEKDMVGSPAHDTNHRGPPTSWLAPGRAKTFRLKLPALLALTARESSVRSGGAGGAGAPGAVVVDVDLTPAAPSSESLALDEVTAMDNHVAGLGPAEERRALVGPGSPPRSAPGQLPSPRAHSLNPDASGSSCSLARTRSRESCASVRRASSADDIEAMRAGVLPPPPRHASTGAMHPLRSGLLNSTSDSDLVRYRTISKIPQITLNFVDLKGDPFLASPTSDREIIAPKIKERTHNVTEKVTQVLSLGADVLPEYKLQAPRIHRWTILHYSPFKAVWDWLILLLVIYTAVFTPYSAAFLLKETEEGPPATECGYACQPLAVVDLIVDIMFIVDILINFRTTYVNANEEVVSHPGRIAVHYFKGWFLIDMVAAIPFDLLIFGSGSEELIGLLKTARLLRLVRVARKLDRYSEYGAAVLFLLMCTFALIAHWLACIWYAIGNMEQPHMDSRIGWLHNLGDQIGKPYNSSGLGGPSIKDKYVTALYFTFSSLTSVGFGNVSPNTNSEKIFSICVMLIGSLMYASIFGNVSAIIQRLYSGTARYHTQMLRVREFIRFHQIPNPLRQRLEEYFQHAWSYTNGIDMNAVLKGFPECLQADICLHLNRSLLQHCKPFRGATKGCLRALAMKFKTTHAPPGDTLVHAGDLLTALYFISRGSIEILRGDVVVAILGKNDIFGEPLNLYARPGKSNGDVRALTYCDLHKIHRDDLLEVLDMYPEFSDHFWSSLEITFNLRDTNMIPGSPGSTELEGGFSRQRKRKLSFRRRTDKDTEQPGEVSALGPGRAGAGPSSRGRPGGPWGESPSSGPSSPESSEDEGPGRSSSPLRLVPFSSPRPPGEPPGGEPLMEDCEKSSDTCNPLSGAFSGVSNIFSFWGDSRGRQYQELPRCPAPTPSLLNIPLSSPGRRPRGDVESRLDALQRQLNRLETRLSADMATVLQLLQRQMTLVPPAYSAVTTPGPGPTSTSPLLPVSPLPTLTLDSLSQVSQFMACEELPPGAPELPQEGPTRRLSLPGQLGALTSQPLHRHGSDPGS
Summary of the method: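 U2OS cells BacMam-transduced with hERG, 2000 cells/well, compound ~10 min at 37 °C before stimulation buffer. FluxOR thallium flux fluorescence read kinetically on FDSS; decrease indicates block; AC50 from Hill fits.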

In the case of `O=[N+]([O-])c1ccccc1Cl`, the Potency [1] is reported as > 92 µM, the Potency [2] is reported as > 92 µM and the Potency [3] is reported as “inactive”.

For `C(=NC1CCCCC1)=NC1CCCCC1`, the Potency [2] was 3.31 µM (active), the Potency [4] was 10 µM (active) and the Potency [5] was 1 µM (active). The outcome [6] was “inactive”, the outcome [7] was “inactive” and the outcome [8] was “inactive”. For the same compound, the Potency [9] was “inactive”, the Potency [10] was “inactive” and the Potency [3] was “inactive”. The Potency [11] was “inactive”.

For `Oc1c(Cl)cc(Cl)cc1Cl`, the Potency [1] was > 92 µM and the Potency [2] was > 92 µM.

With `O=C(CCl)c1ccccc1` the activity change, negative = cytotoxicity [4] was -113% (active), the Potency [5] was 15.8 µM (active) and the outcome [6] was “inactive”. The outcome [7] was “inactive”, the outcome [8] was “inactive” and the Potency [12] was 15.8 µM (active). For the same compound, the Potency [13] was 7.94 µM (active), the Potency [14] was 10 µM (active) and the Potency [15] was 12.6 µM (active). The Potency [16] was 10 µM (active), the Potency [17] was 10 µM (active) and the Potency [18] was 7.94 µM (active). For the same compound, the Potency [19] was “inactive”, the Potency [10] was “inactive” and the Potency [11] was “inactive”.

For `COP(=O)(OC)O/C(=C\Cl)c1cc(Cl)c(Cl)cc1Cl`, the Potency [2] was > 92 µM, the outcome [6] was “inactive” and the outcome [7] was “inactive”. The outcome [8] was “inactive”, the Potency [9] was “inactive” and the Potency [13] was “inactive”. For the same compound, the Potency [15] was “inactive”, the Potency [17] was 50.1 µM (active) and the Potency [18] was “inactive”. The Potency [19] was “inactive”, the Potency [10] was “inactive” and the Potency [11] was “inactive”.

For `Cc1ccc2ccccc2c1C`, the Potency [1] was > 92 µM, the Potency [2] was > 92 µM and the Potency [3] was “inactive”.

In the case of `Nc1ccccc1C(=O)OCCc1ccccc1`, the Potency [1] is reported as > 92 µM, the Potency [2] is reported as > 92 µM and the activity change, negative = cytotoxicity [4] is reported as -14.5%. For the same compound, the outcome [6] was “inactive”, the outcome [7] was “inactive” and the outcome [8] was “inactive”. For the same compound, the Potency [9] was “inactive”, the Potency [12] was “inactive” and the Potency [13] was “inactive”. The Potency [14] was “inactive”, the Potency [15] was “inactive” and the Potency [16] was “inactive”. The Potency [17] was “inactive”, the Potency [18] was “inactive” and the Potency [10] was “inactive”. The Potency [11] was “inactive”.

With `O=[N+]([O-])c1cc(C(F)(F)F)cc([N+](=O)[O-])c1Cl` the Potency [1] was > 92 µM, the Potency [2] was > 92 µM and the activity change, negative = cytotoxicity [5] was -150% (active). For the same compound, the outcome [7] was “inactive”, the Potency [9] was “inactive” and the Potency [12] was 39.8 µM (active). The Potency [13] was 31.6 µM (active), the Potency [14] was 31.6 µM (active) and the Potency [15] was 50.1 µM (active). The Potency [16] was 39.8 µM (active), the Potency [17] was 31.6 µM (active) and the Potency [18] was 31.6 µM (active). For the same compound, the Potency [19] was “inactive”, the Potency [10] was “inactive” and the Potency [3] was “inactive”. The Potency [11] was “inactive”.

With `[CH3][Hg][Cl]` the Potency [1] was 33.3 µM (active), the Potency [2] was 31.7 µM (active) and the Potency [4] was 10 µM (active). The Potency [5] was 0.0316 µM (active), the outcome [6] was “inactive” and the outcome [7] was “inactive”. The outcome [8] was “inactive”, the Potency [9] was 39.8 µM (active) and the Potency [12] was 3.98 µM (active). For the same compound, the Potency [13] was 3.16 µM (active), the Potency [14] was 3.16 µM (active) and the Potency [15] was 7.94 µM (active). For the same compound, the Potency [16] was 3.98 µM (active), the Potency [17] was 3.16 µM (active) and the Potency [18] was 2.51 µM (active). For the same compound, the Potency [19] was 25.1 µM (active) and the Potency [10] was “inactive”.
